Source: PubChem
Most compounds without a hit are left out; they make up all but 28% or so of the library.
Pyk2 oligo antag – antagonists of Pyk2 self-association, primary screen, Q293 cells, FERM NanoBiT luminescence, HTS | Protein-tyrosine kinase 2-beta (Homo sapiens), Q14289 | stronger effect = lower value | z-score (the deposit names both 25 µM and 10 µM) | 99,000 tested, 0.83% active;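 active means Z-score of -3 or lower, scaled per plate to the spread of control and sample wells; inactive means z-score above -3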;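 further: negative z-score means lost luminescence so less FERM oligomerization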
CYP2C9 activ – human CYP2C9 activators, primary screen, biochemical, luminescence; recombinant CYP2C9, luciferin-H conversion; stronger effect = higher value; factor 1 = untreated enzyme, 0 = blocked; activation factor at 5 µM; 96,000 tested, 1.4% active;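 active means activation factor of 2 or more for CYP2C9 at a 5 µM dose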;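 further: 0 = sulfaphenazole-blocked wells and 1 = vehicle-only wells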
Target sequence (P11712 whole entry, looked up): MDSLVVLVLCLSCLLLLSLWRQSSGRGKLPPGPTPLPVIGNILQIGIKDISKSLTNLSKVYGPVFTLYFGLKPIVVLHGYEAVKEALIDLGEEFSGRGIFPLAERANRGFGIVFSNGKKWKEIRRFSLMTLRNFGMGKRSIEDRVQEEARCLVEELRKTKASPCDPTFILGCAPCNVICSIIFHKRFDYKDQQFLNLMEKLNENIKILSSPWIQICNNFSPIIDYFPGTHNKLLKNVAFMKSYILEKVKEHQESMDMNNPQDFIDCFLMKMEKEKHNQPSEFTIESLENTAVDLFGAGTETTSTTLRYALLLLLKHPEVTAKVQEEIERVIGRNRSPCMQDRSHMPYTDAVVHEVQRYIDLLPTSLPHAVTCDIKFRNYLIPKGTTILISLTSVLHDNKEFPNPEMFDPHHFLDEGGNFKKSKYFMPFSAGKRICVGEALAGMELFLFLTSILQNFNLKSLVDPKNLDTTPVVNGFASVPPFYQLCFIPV
CYP2C9 inhib – blockers of cytochrome P450 2C9 activity – biochemical, luminescence, ADME assay, primary screen; P11712; CYP2C9 Supersomes, luciferin-H conversion; inhibition, % at 5 µM; 96,000 tested, 20% active; AID 777, 2007;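 active means blocking of liver enzyme CYP2C9 beyond about 50% at 5 µM, limit read from the data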
CYP2C19 inhib – blockers of cytochrome P450 2C19 activity – biochemical, luminescence, ADME assay, primary screen. 96,000 tested, 21% active. CYP2C19 Supersomes, luciferin-H EGE luminescence, 30 min. inhibition, % at 5 µM. AID 778, 2007;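 active means CYP2C19 inhibition above a set limit at 5 µM in the primary screen, cut at about 50% in these data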;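 further: plate controls were negative control wells for no effect and 2.5 mM tranylcypromine positive control for full effect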
CYP2C19 act – human CYP2C19 activators, primary screen, biochemical, luminescence | Cytochrome P450 2C19 (Homo sapiens), P33261 | recombinant CYP2C19, luciferin-H EGE luminescence; stronger effect = higher value; 0 = fully inhibited enzyme, 1 = untreated enzyme | activation factor at 5 µM | 96,000 tested, under 10 active;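 active means activation factor of at least 2 at 5 µM in the primary screen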;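 further: 0 = wells with 2.5 mM tranylcypromine and 1 = vehicle-only wells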
* hit, by the source's call; x = no result shown.

SMILES	Pyk2 oligo antag	CYP2C9 activ	CYP2C9 inhib	CYP2C19 inhib	CYP2C19 act
COc1cc(C(=O)N2CCC(O)(c3ccccc3)CC2)cc(OC)c1OC	-0.06	0.2	79*	66*	0.3
O=C1CN(C(=O)c2ccc(Br)o2)C(c2ccc(F)cc2)c2cc(F)ccc2N1 (stereo not drawn)	-1.9	x	x	x	x
COc1ccc(N=C2S/C(=C\c3ccc(N4CCOCC4)o3)C(=O)N2CCc2c[nH]c3ccccc23)cc1	-2.4	0.4	64*	32	0.7
Nc1ccc2c(c1)C(=O)N(CCCC(=O)O)C2=O	0.66	1.1	-7	4	1
CC(C)(C)c1ccc(OCCCC(=O)NC2=NCCS2)cc1	-0.56	0.7	32	65*	0.4
COc1ccccc1Cn1nnc2c(=O)[nH]c(C3CCN(C(=O)c4ccccc4Cl)CC3)nc21	-2.2	0.1	94*	75*	0.2
CN(C)S(=O)(=O)n1cnc(-c2ccccc2)c1-c1ccccc1	-0.87	0.8	24	18	0.8
Cc1ccc(C(=O)NC(=S)Nc2ccccc2C(F)(F)F)cc1	-0.3	1.4	-37	8	0.9
COCCOCCn1c(CCCO)nc2ccccc21	0.54	1.2	-21	-19	1.2
N#Cc1c(-c2ccccc2)c(-c2ccccc2)n(Cc2ccco2)c1NC(=O)c1cccs1	-2.5	0.4	64*	50	0.5
CC(C)OC(=O)CCCN1C(=O)c2ccc(N)cc2C1=O	-0.88	1.2	-18	74*	0.3
Cc1cc(Cl)c(S(=O)(=O)NC2CCCC2)cc1OCC(=O)NC1CCCCC1	-1.7	0.6	44	52*	0.5
Cc1nc(SCC(=O)c2cccs2)c2oc3ccccc3c2n1	-2.6	0.4	64*	26	0.7
COc1ccc(NC(=O)CN2CCOCC2)cc1	-0.42	1	-3	40	0.6
COCCn1nnnc1C(c1cccc(C(F)(F)F)c1)N1CCOCC1 (stereo not drawn)	-1.5	x	x	x	x
Cc1cc([N+](=O)[O-])c2[nH]c(C(=O)N/N=C/c3ccccc3C(=O)O)c(-c3ccccc3)c2c1	-3*	0.8	24	25	0.7
O=C(CC(=O)NC1CCCCC1)N/N=C/c1ccc(Cl)cc1	-0.87	x	x	x	x
CN(C)S(=O)(=O)N1CCN(C(=O)c2cccs2)CC1	-0.2	1.1	-8	76*	0.2
CCOC(=O)NC(c1cccc(Cl)c1)C1CCCCCC1=O (stereo not drawn)	-1.2	0.4	56*	97*	0
O=C(CCc1nc(-c2ccccc2)no1)NCc1ccco1	2	0.4	59*	57*	0.4
Cn1c(SCc2c(Cl)cccc2Cl)nnc1-c1cccs1	-1.4	0.2	76*	98*	0
O=C1C2CCCN2C(c2ccc(Br)cc2)N1c1ccc(F)cc1 (stereo not drawn)	x	0.8	21	66*	0.3
COC(=O)c1ccccc1S(=O)(=O)Nc1ccc2cn[nH]c2c1	-0.38	0.2	80*	89*	0.1
Cc1ccc(NC(=O)CSc2nnc(NC(=O)CN3CCOCC3)s2)cc1	0.04	0.9	10	57*	0.4
COc1ccc(NS(=O)(=O)c2c(C)cc(C)cc2C)cc1	-0.65	0.1	93*	88*	0.1
SMILES	Pyk2 oligo antag	CYP2C9 activ	CYP2C9 inhib	CYP2C19 inhib	CYP2C19 act
COC(=O)C1C(=O)c2c(n[nH]c2C)CC1(C)C (stereo not drawn)	1	1.1	-10	-12	1.1
Cc1cc2nc(C)n(CCCNC(=O)Nc3ccc(F)cc3)c2cc1C	-0.29	0.4	60*	30	0.7
O=C(O)C1C2C=CC(C2)C1C(=O)NC(c1ccccc1)c1ccccc1 (stereo not drawn)	-0.1	1.3	-35	-17	1.2
COc1ccccc1C(O)(C(=O)NN(C(=O)c1ccccc1)c1ccccc1C)c1cccs1 (stereo not drawn)	0.59	1.1	-12	-20	1.2
O=C(O)c1ccc(C(=O)c2ccc3c(c2)C(=O)N(Cc2ccco2)C3=O)cc1	-0.21	0.6	44	10	0.9
COc1ccccc1Nc1nc(N)nc(CSCCO)n1	0.22	1	-1	-2	1
CC1Cc2ccccc2N1C(=O)CCS(=O)(=O)c1cccs1 (stereo not drawn)	0.33	0.8	23	52*	0.5
Cc1cc(C(=O)OCC(=O)N2CCN(c3ccccc3)CC2)c2ccccc2n1	0.57	2.8*	-175	39	0.6
CCOC(=O)N1CCN(C(=O)c2nn(-c3cc(OC)cc(OC)c3)c(=O)c3ccccc23)CC1	x	0.2	80*	63*	0.4
CCOC(=O)N1CCN(C(=O)CN(C2CCCCC2)S(=O)(=O)c2ccc(Cl)cc2)CC1	1.1	0.8	22	16	0.8
CC(=O)C1=C(N2CCCCC2)CCC1=O	-0.64	1.1	-12	3	1
Cc1c(Cl)c(C(=O)N2CCCc3ccccc32)nn1C	-0.17	1.1	-12	34	0.7
O=C(COC(=O)CCCNC(=O)c1ccc(Cl)cc1)NCc1ccccc1Cl	0.08	0.3	70*	56*	0.4
CSC(=NC1CCCCC1)NS(=O)(=O)c1ccccc1	-1.3	0.6	44	80*	0.2
Cc1cccc(NC(=O)c2cccc(Cn3cc(Br)c([N+](=O)[O-])n3)c2)c1C	0.01	0.9	8	7	0.9
O=[N+]([O-])c1ccc(N2CCN(CCO)CC2)cc1Sc1nc2ccccc2[nH]1	x	0.4	56*	37	0.6
CCC(C)C(NC(C)=O)C(=O)NC(=O)NC(c1ccccc1)c1ccccc1 (stereo not drawn)	0.32	0.2	80*	78*	0.2
CCCS(=O)(=O)N1CCC(C(=O)N2CCC(Cc3ccccc3)CC2)CC1	-0.67	0.9	7	25	0.7
CC(=O)N1CCN(c2ccc(NC(=O)COc3ccc(Cl)cc3Cl)cc2)CC1	-0.19	0.8	18	17	0.8
CC1CCN(Cc2ccc(-c3nn[nH]n3)cc2)CC1	0.37	1.2	-24	-11	1.1
COc1ccccc1C(=O)n1nc(-c2ccco2)nc1N	0	0.9	11	57*	0.4
CCOC(=O)c1nnn(-c2nonc2N)c1-c1cccc2ccccc12	-1.6	0.2	84*	98*	0
CCS(=O)(=O)N1CCN(C(=O)c2ccc(-c3ccccc3)cc2)CC1	1.4	1.1	-9	-14	1.1
COc1ccc(C2CC(c3cccs3)=NN2c2nc(-c3ccccc3)cs2)cc1OC (stereo not drawn)	-0.22	0.3	74*	86*	0.1
O=C(CSc1nccn1-c1cccc(Cl)c1)NC1CCCC1	-0.47	0.3	67*	84*	0.2
O=C(CCCSc1nc2ccccc2s1)Nc1nccs1	-0.05	0.1	88*	79*	0.2
O=C1CCCN1c1ccc(S(=O)(=O)Oc2ccc(Cl)cc2)cc1[N+](=O)[O-]	1.3	0.8	20	50	0.5
